Experimental data published in PubChem BioAssay AID1159580 (chemical genetic matrix, 2015).
Screen size: about 5,500 compounds; about 2,000 (36%) were called active. About 18% were inconclusive and are not listed. The list shows a part of the results. A number with no mark means an inactive call. No stated cut-off is given here; in the data, active means normalized growth mostly below about 0.91 (no sharp cut-off); inconclusive means no clear call, values can overlap the other calls; inactive means mostly above about 0.92.

Assay: chemical genetic growth profiling, strain panel (AID 1159580);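 further: tested at 20 µM; growth read once vehicle control cultures reached saturation at 30 °C; 1 = growth at the plate median or of vehicle wells; lower values mean less growth of the strain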
Settings: S. cerevisiae deletion strains, growth OD
[1] = locus YAL040C, strain CLN3, hits give low values
[2] = locus YCL061C, strain MRC1 (second series), hits give low values
[3] = locus YDR363W, strain ESC2, hits give low values
[4] = locus YER002W, strain NOP16, hits give low values
[5] = locus YNL128W, strain TEP1, hits give low values
[6] = locus YNL175C, strain NOP13, hits give low values
[7] = locus YNL197C, strain WHI3, hits give low values
[8] = locus YNL224C, strain SQS1, hits give low values
[9] = locus YOR083W, strain WHI5 (second series), hits give low values
[10] = locus YPL241C, strain CIN2, hits give low values
[11] = locus YAL013W, strain DEP1, hits give low values
[12] = locus YBR229C, strain ROT2, hits give low values
[13] = locus YDL101C, strain DUN1, hits give low values
[14] = locus YDR150W, strain NUM1, hits give low values
[15] = locus YEL061C, strain CIN8, hits give low values
[16] = locus YGR078C, strain PAC10, hits give low values
[17] = locus YHR030C, strain SLT2, hits give low values
[18] = locus YHR087W, strain rtc3, hits give low values
[19] = locus YJL187C, strain SWE1, hits give low values
[20] = locus YJR043C, strain POL32, hits give low values
[21] = locus YJR075W, strain HOC1, hits give low values
[22] = locus YKL190W, strain CNB1, hits give low values
[23] = locus YLR039C, strain RIC1, hits give low values
[24] = locus YLR058C, strain SHM2 (second series), hits give low values
[25] = locus YLR085C, strain ARP6, hits give low values
[26] = locus YLR262C, strain YPT6, hits give low values
[27] = locus YML094W, strain GIM5, hits give low values
[28] = locus YMR219W, strain ESC1, hits give low values
[29] = locus YMR263W, strain SAP30, hits give low values
[30] = locus YNL153C, strain GIM3, hits give low values
[31] = locus YNL298W, strain CLA4 (second series), hits give low values
[32] = locus YNL322C, strain KRE1, hits give low values
[33] = locus YNR030W, strain Alg12, hits give low values
[34] = locus YOL006C, strain TOP1, hits give low values
[35] = locus YPL055C, strain LGE1, hits give low values
[36] = locus YPR135W, strain CTF4, hits give low values

SMILES: N#CC(C#N)=Cc1ccc([N+](=O)[O-])c(O)c1
- normalized growth [1]: 1.04
- normalized growth [2]: 0.991
- normalized growth [3]: 0.968
- normalized growth [4]: 0.956
- normalized growth (locus YMR307W, strain GAS1, hits give low values): 1.01
- normalized growth [5]: 0.966
- normalized growth [6]: 0.953
- normalized growth [7]: 0.955
- normalized growth [8]: 0.988
- normalized growth [9]: 0.992
- normalized growth [10]: 0.988

SMILES: N#Cc1ccc([N+](=O)[O-])s1
- normalized growth [11]: 0.726 (active)
- normalized growth [12]: 0.446 (active)
- normalized growth [13]: 0.201 (active)
- normalized growth (locus YDL134C, strain PPH21, hits give low values): 0.0493 (active)
- normalized growth [14]: 0.681 (active)
- normalized growth [15]: 0.194 (active)
- normalized growth [16]: 0.385 (active)
- normalized growth (locus YGR229C, strain SMI1, hits give low values): 0.992
- normalized growth [17]: 0.0826 (active)
- normalized growth [18]: 0.379 (active)
- normalized growth [19]: 0.261 (active)
- normalized growth [20]: 0.564 (active)
- normalized growth [21]: 0.198 (active)
- normalized growth [22]: 0.0802 (active)
- normalized growth [23]: 0.346 (active)
- normalized growth [24]: 0.461 (active)
- normalized growth [25]: 0.121 (active)
- normalized growth [26]: 0.588 (active)
- normalized growth [27]: 0.271 (active)
- normalized growth [28]: 0.7 (active)
- normalized growth [29]: 0.46 (active)
- normalized growth [30]: 0.382 (active)
- normalized growth [31]: 0.105 (active)
- normalized growth [32]: 1.01
- normalized growth [33]: 0.096 (active)
- normalized growth [34]: 0.115 (active)
- normalized growth [35]: 0.547 (active)
- normalized growth [10]: 0.0815 (active)
- normalized growth [36]: 0.186 (active)

SMILES: O=C1CCCc2c1nc(-c1ccccc1)n2O
- normalized growth [11]: 1
- normalized growth [12]: 1
- normalized growth [13]: 1.03
- normalized growth [14]: 0.966
- normalized growth [15]: 1.05
- normalized growth [16]: 1
- normalized growth [17]: 1.05
- normalized growth [18]: 0.999
- normalized growth [19]: 1.02
- normalized growth [20]: 0.995
- normalized growth [21]: 1.01
- normalized growth [22]: 1
- normalized growth [23]: 1.04
- normalized growth [24]: 1.03
- normalized growth [25]: 0.998
- normalized growth [26]: 1.06
- normalized growth [27]: 1.01
- normalized growth [28]: 1.01
- normalized growth [29]: 0.999
- normalized growth [30]: 1.03
- normalized growth [31]: 0.993
- normalized growth [32]: 1.01
- normalized growth [33]: 1.01
- normalized growth [34]: 0.999
- normalized growth [35]: 0.905
- normalized growth [10]: 1.02
- normalized growth [36]: 1

SMILES: CN1CCc2ccccc2Cc2[nH]c3ccccc3c2CC1
- normalized growth [11]: 1.01
- normalized growth [1]: 1.04
- normalized growth [2]: 1.01
- normalized growth [14]: 1.01
- normalized growth [3]: 0.97
- normalized growth [4]: 0.996
- normalized growth [16]: 0.994
- normalized growth [5]: 1.01
- normalized growth [30]: 1.03
- normalized growth [6]: 1.01
- normalized growth [7]: 1.01
- normalized growth [8]: 0.996
- normalized growth [32]: 1.02
- normalized growth [9]: 0.998
- normalized growth [35]: 1.01
- normalized growth [10]: 1.01
